Drawing on the supplement of paper PMC10681739, this text covers TF binding intensity and ETS1 binding intensity for 30 sequences.

RUNX1, sequence (Q01196 whole entry): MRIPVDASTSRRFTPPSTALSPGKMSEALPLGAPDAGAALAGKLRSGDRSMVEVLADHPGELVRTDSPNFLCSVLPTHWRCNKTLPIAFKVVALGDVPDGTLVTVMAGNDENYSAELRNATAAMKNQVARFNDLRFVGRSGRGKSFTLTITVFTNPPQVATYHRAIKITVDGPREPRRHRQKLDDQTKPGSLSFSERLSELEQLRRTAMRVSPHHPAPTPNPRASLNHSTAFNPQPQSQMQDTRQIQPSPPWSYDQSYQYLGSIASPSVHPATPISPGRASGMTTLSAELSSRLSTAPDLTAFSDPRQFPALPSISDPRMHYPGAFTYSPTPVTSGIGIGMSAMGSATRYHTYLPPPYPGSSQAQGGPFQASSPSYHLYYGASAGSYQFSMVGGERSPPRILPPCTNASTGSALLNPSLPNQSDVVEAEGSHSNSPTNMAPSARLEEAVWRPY

The first experiment addresses RUNX1 (UniProt Q01196). As to the kind of experiment: TF binding intensity (PBM fluorescence), negative control probe (arbitrary fluorescence units); higher = stronger binding.
Conditions: not given
The procedure: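 gcPBM negative-control 36-bp genomic probes lacking TF binding sites. Each was incubated with recombinant human ETS1 or RUNX1 alone and detected by antibody fluorescence. Values are medians over replicate spots (4 spots for the ETS1-RUNX1 arrays, 3 for the ETS1-ETS1 array). The probes sit in constant array flanks that are not printed.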
Turning to “ACCCCATTTCAGTCATTTCCTGCTGCAACTAAGTCA (protein concentration 2 nM)”, the TF binding intensity came out at 1070.

“TCTCCGCGCATTTTATTTCCGGTTCTGAGGACGCCG (protein concentration 2 nM)” came in with a TF binding intensity of 1040.

Sequence “GTGTTTTGCAGCGAAAGGAAATCTCGCTCTTCGGAA (protein concentration 2 nM)” registered a TF binding intensity of 882.

For the sequence “CGTCGCCCGGTCCCGGTTCCGGTCCGCGCTCCGGTC (protein concentration 2 nM)”, the TF binding intensity stood at 910.

In the case of “GACGAGCCCGGTGGCAGGAAGTGACAGTGAGAAACT (protein concentration 2 nM)”, the TF binding intensity worked out at 965.

Sequence “TCGAACAGAATGGAACGGAACGGAACGGAGCGTAAC (protein concentration 2 nM)” yielded a TF binding intensity of 1650.

“TCTGGACGATGCAGTTTTCCGGTATACGCGACGCTA (protein concentration 2 nM)” had a TF binding intensity of 727.

Consider “TCGGCGGCGGAGCACCGGAAGTTCTGCAGCACTGGC (protein concentration 2 nM)”, for which the TF binding intensity turned out to be 880.

As for “ATTCCATTCCAATCCTTTCCGCTCGGCTAAATTCCT (protein concentration 2 nM)”, the TF binding intensity was 1450.

Sequence “GCGTACACCTGCCGCCGGAAGAAGAGCGACGGTCGC (protein concentration 2 nM)” displayed a TF binding intensity of 909.

“CCTTTGAAAGAAAAAAGGAAGTGTTTGGACGACAGC (protein concentration 2 nM)” displayed a TF binding intensity of 1150.

The sequence “TCTCGCCCCTCATCCCGGAAAGGAAGACTCTGAATG (protein concentration 2 nM)” returned a TF binding intensity of 891.

In the case of “CTTCTGTCTCCAAAACGGAAATAATAACTTGAGATT (protein concentration 2 nM)”, the TF binding intensity worked out at 989.

“CTGATTCACTGCCCTCTTCCGCTCTGAGGCGTCGCC (protein concentration 2 nM)”: the TF binding intensity amounted to 1030.

In turn, “TGAAAAAGGGGAGGGCGGAAGTGACGAGCCGTAGCC (protein concentration 2 nM)” gave a TF binding intensity of 891.

As for “GAAGGGGTTTCAGGACGGAAGCAAACACATATTCAA (protein concentration 2 nM)”, the TF binding intensity was 912.

In turn, “CTCACCAGTCACCCCAGGAAACTCTGCCCCTTTACA (protein concentration 2 nM)” yielded a TF binding intensity of 950.

“GGTCCCAGGAGAGGGGTTCCGGGGTGAAAGAGTGAG (protein concentration 2 nM)” returned a TF binding intensity of 1060.

“GGGAGAGATGGGGCGCGGAAGGAACGAGGCGGGACG (protein concentration 2 nM)” came in with a TF binding intensity of 1350.

In turn, “CTGCTCGGCCAGGTCCGGAAAGAGAGAACGGGCTGG (protein concentration 2 nM)” registered a TF binding intensity of 859.

For the sequence “GAAAAACAGACAGACAGGAAGAGAGAGAGACAGACA (protein concentration 2 nM)”, the TF binding intensity amounted to 903.

Turning to “GGCCAGAGGAGGGCGCGGAAGTGTTGCCTGGGTGAG (protein concentration 2 nM)”, the TF binding intensity turned out to be 917.

As for “ACAGCTGAATTCTCACTTCCTTCGTCTCTGAGCCTG (protein concentration 2 nM)”, the TF binding intensity came out at 874.

“ACAGTTGCTCCGTCTCTTCCTGTGTCTGGCTTTATT (protein concentration 2 nM)” had a TF binding intensity of 876.

A further experiment has as its target T1, ETS1 (UniProt P14921).
T1 sequence: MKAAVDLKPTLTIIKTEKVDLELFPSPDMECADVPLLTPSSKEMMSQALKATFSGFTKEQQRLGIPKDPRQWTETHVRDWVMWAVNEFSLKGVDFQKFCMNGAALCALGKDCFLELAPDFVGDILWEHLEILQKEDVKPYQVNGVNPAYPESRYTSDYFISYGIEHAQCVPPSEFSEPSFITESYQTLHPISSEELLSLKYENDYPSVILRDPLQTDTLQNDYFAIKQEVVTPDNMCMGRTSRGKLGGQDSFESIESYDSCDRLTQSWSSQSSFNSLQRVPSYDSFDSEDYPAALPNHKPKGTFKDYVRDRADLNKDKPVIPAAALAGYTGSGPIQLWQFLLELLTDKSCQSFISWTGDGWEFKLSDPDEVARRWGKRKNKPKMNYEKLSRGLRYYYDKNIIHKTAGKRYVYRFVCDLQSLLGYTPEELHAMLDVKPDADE
As to the kind of experiment: ETS1 binding intensity (PBM fluorescence) in presence of RUNX1, normalised to ETS1-only experiment (arbitrary fluorescence units); higher = stronger binding. To be noted: ETS1 concentration 1 nM; RUNX1 concentration 25 nM.
For CGCCCACCACTTCCTGCTGGCGGTCGGCAAGCGTTG, the ETS1 binding intensity amounted to 2240.

ACTCCAGAGGAAGTGGCAAGACGAGCGCGGTAACGG: the ETS1 binding intensity was found to be 1560.

As to GCCCGCGGCTCCGGAAGCGGCTGCGGCCCCGACCGG, the ETS1 binding intensity is 3860.

Regarding CTGCTGCTTTTAGGATGTGGTTTTATTATTGTCGGG, the ETS1 binding intensity worked out at 4960.

TTCGGATTCCCGGAAGAACCCGCAGCAGCTCCCAGG: the ETS1 binding intensity came out at 1020.

Turning to GAGGGCCTGGGAGGAAGTGGGTTTTGCATACAGTCC, the ETS1 binding intensity came to 2510.
